Source: the supplement of paper PMC6555819

How the values were obtained:
Experiment in all cases: PBM binding z-score (relative to random genomic background probes); higher = stronger binding; sequences stand for … in GC…GCGATTGACAGCGTAGAATGAAGG
[1] = system: PPARg:RXRa DBDmut IVT, anti-RXR (DBD mutation: RXRa K156A/R161A, NR concentration 270 nM, RXRa partner concentration 90 nM)
In short: (§1)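 Ligand-free nuclear receptor dimers were bound for 1 h to custom Agilent 4×180K protein-binding microarrays. Detection used antibodies against each partner (one per run). Binding z-scores rest on regression-normalized fluorescence, with random background probes as the reference.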

[2] = system: PPARg:RXRa IVT, anti-PPARg (NR concentration 270 nM, RXRa partner concentration 90 nM)
In short: as §1

[3] = system: PPARg DBDmut:RXRa IVT, anti-PPARg (DBD mutation: PPARg1 K132A/R137A, NR concentration 270 nM, RXRa partner concentration 90 nM)
In short: as §1

[4] = system: PPARg DBDmut IVT, anti-PPARg (DBD mutation: PPARg1 K132A/R137A, NR concentration 270 nM)
In short: as §1

[5] = system: PPARg homodimer (NR concentration 180 nM)
In short: as §1

[6] = system: PXR:RXRa (NR concentration 270 nM, RXRa partner concentration 90 nM)
In short: as §1

[7] = system: PXR homodimer (NR concentration 270 nM)
In short: as §1

[8] = system: RARa:RXR (NR concentration 270 nM, RXRa partner concentration 90 nM)
In short: as §1

[9] = system: RARa homodimer (NR concentration 270 nM)
In short: as §1

[10] = system: RARb:RXRa (NR concentration 270 nM, RXRa partner concentration 90 nM)
In short: as §1

[11] = system: RARb homodimer (NR concentration 270 nM)
In short: as §1

[12] = system: RARg:RXRa (NR concentration 270 nM, RXRa partner concentration 90 nM)
In short: as §1

[13] = system: RARg homodimer (NR concentration 270 nM)
In short: as §1

[14] = system: RXRa DBDmut IVT, anti-RXR (DBD mutation: RXRa K156A/R161A, NR concentration 90 nM)
In short: as §1

[15] = system: RXRa homodimer (NR concentration 180 nM)
In short: as §1

[16] = system: THRa:RXRa (NR concentration 90 nM, RXRa partner concentration 90 nM)
In short: as §1

[17] = system: THRa homodimer (NR concentration 90 nM)
In short: as §1

[18] = system: VDR homodimer (NR concentration 270 nM)
In short: as §1

Row | Sequence | PBM binding z-score [1] | PBM binding z-score [2] | PBM binding z-score [3] | PBM binding z-score [4] | PBM binding z-score [5] | PBM binding z-score [6] | PBM binding z-score [7] | PBM binding z-score [8] | PBM binding z-score [9] | PBM binding z-score [10] | PBM binding z-score [11] | PBM binding z-score [12] | PBM binding z-score [13] | PBM binding z-score [14] | PBM binding z-score [15] | PBM binding z-score [16] | PBM binding z-score [17] | PBM binding z-score [18]
1 | AATACAGGCTCATCGTAGGCCAGAGTACGCACAG | -0.148 | -0.0891 | 0.24 | -0.0374 | -0.257 | -0.568 | -0.37 | -0.622 | 0.466 | -0.11 | 0.104 | -0.0529 | 0.066 | -0.472 | -0.0365 | 0.0323 | -0.199 | 0.118
2 | AATAGCAGGCCAAGGGTCACTCAAGATTAGTCCG | 2.14 | 4.27 | 0.158 | -0.162 | 1.57 | 3.26 | -0.222 | 4.09 | 0.758 | 3.54 | 3.86 | 4.1 | 3.92 | 0.264 | 4.46 | 2.8 | 0.187 | 1.06
3 | ATAGGTAGGTTACATCCGGGTCATTCAGGCTATG | 3.73 | 3.91 | 0.843 | 0.221 | 1.99 | 3.53 | 3.04 | 3.51 | 1.15 | 2.39 | 2.84 | 3.6 | 2.45 | 0.326 | 2.96 | 3.77 | 2.45 | 3.59
4 | CCTGCTAGGTCATGGTCTGCTAATCTACAGTATG | 4.68 | 3.6 | 0.818 | -0.517 | 0.597 | 1.33 | -0.00693 | 2.22 | -0.00634 | 3.87 | 2.97 | 3.73 | 4.43 | 2.02 | 2.66 | 3.17 | 1.35 | 0.439
5 | AGAACGAGGGCACGCTGAGTTGATAGTAGAGTAG | 4.08 | 3.89 | 0.542 | 0.293 | 0.125 | 1.26 | 0.49 | 0.759 | -0.324 | 2.57 | 1.25 | 1.99 | 2.41 | 2.07 | 1.34 | 1.9 | 0.0891 | 1.95
6 | GCTGCTATGTCAACTGATGGTCAGCTAAAGCTCG | 0.616 | -0.0594 | -1.42 | -1.27 | -1.18 | -0.32 | -0.913 | -0.149 | -1.19 | 0.753 | 0.659 | 0.506 | 0.101 | 0.137 | -0.00112 | -0.0819 | -1.13 | -0.702
7 | GGAGCGAGGGCAAAGTTGATAGCATCTGTCGACG | 0.739 | 1.35 | -0.304 | -0.838 | -0.183 | 0.839 | -0.0464 | 1.21 | -0.259 | 2.14 | 0.881 | 1.71 | 1.34 | 2.06 | 1.7 | 0.838 | -0.34 | 0.99
8 | ATCTTTAGGTAAGACTCAGTTCAGTGAAGAACGC | 0.866 | 0.683 | 1.19 | 0.877 | 0.751 | 1.35 | 1.56 | 0.837 | 1.14 | 0.585 | 0.715 | 0.526 | 0.533 | 0.843 | 0.131 | 1.28 | 0.881 | 1.44
9 | ATATCTAGGTAAAGATAGTTCAGTGAATGCAAAT | 5.82 | 5.59 | 2.76 | 1.53 | 1.12 | 0.896 | 0.584 | 0.384 | 0.705 | 0.775 | 0.985 | 0.606 | 0.877 | 0.0845 | 0.518 | 0.642 | -0.33 | 0.327
10 | TTACCAAGGCGAAGGTCGTTGATCCCTCTGTAGA | 0.0514 | 1.72 | -0.587 | -0.677 | 1.25 | 1.16 | 0.0255 | 1.26 | -0.525 | 0.787 | 0.804 | 0.317 | 0.0659 | 0.0625 | 1.13 | 1 | 0.0881 | 0.564
11 | TCCTGTAGATCAAGCAGGTTAAGAAAGCCTGAGT | 1.36 | -0.00456 | 0.0504 | -0.299 | -0.486 | 0.372 | 0.0191 | 0.301 | -0.136 | 0.0343 | 0.0843 | -0.142 | -0.295 | 0.428 | 0.45 | 0.254 | -0.566 | 0.241
12 | CGTACTGGGCCAAAGGTCATTGATTCCAATGCTC | 5.43 | 7 | 0.296 | -0.116 | 4.18 | 5.73 | 2.15 | 6.41 | 1.62 | 4.54 | 4.66 | 5.89 | 4.65 | 1.3 | 6.26 | 3.6 | 0.976 | 2.28
13 | CCTACTGGGCCAAGGTAATTGATCAGTCAAAGCA | 4.09 | 3.56 | -0.62 | -0.619 | -0.616 | -0.363 | -0.674 | 0.0953 | -0.936 | 0.0612 | 0.0571 | -0.354 | -0.0827 | -0.902 | -0.382 | 0.383 | -0.112 | -0.51
14 | ATCTCTAGGTAAAAGTTCATTGAATCCCGAGGAT | 1.93 | 3.85 | 1.8 | 0.918 | 1.37 | 3.67 | 3.67 | 2.6 | 0.624 | 2.84 | 2.65 | 2.61 | 2.06 | 1.89 | 2.82 | 1.87 | 0.281 | 3.33
15 | GCTAACAGGCCATTTGGGTCACTCAATGACGGGC | 1.61 | 1.82 | -0.246 | -0.627 | 0.24 | 0.795 | 0.0442 | 1.03 | -0.111 | 1.81 | 2.13 | 1.1 | 1.63 | 0.69 | 1.06 | 2.13 | 0.884 | 0.601
